Measured values as given in ChEMBL document CHEMBL3988442, “University of Dundee, Small-Polar-MMV Screening Library” (2021).
Out of some 53,000 compounds screened, about 900 (1.7%) showed an effect of 50% or more. This excerpt belongs to a sample that is enriched for strong results.

Tested on: Mycobacterium tuberculosis
Test: Cornell - Phenotypic assay to identify agents that inhibit growth of Mycobacterium tuberculosis
Type: functional
Parameters: scale not given: direction of the effect not stated beside the values
Conditions: 10 mM as filed; unlikely as a test dose

Structure (SMILES)	Percent Effect
COc1cccc(CNCc2ccc(F)c(Cl)c2)c1O	2.035%
Cc1ccc(NC(=O)CNc2cccc(C(N)=O)c2C)c(C)c1	-29.06%
c1ccc(CNc2ccccc2N2CCCC2)nc1	18.15%
COc1ccc(Cl)cc1C(=O)N1C[C@@H](NC(=O)N(C)C)[C@H](C(C)C)C1	-26.21%
COCCN1C[C@H]2CCN(C(=O)c3cc(C)on3)CC[C@H]2S1(=O)=O	-32.34%
CCOCC1CN(Cc2cnn(C)c2)Cc2ncn(C)c21 (stereo not given)	21.37%
COc1ccc(-c2cnc(N)nc2C2CCCNC2)cc1.Cl (stereo not given)	57.74%
c1ccc(-c2nc(CNCCn3cccn3)cs2)cc1	46.8%
c1cnnc(N2CCCC2CNCc2nc3ccccc3o2)c1 (stereo not given)	108.2%
CCC(CO)NCc1ccc(-c2ccc(F)cc2)o1.Cl (stereo not given)	35.55%
O=C(CCn1nc(C(F)(F)F)c(Cl)c1C1CC1)NN1CCOCC1	6.641%
O=C(c1nc(Cc2c[nH]c3ccccc23)no1)N1CCCCC1	-4.941%
CC(NC(=O)c1cn(CCC2CCCCC2)nn1)c1cnn(C)c1 (stereo not given)	-6.193%
CN(C)C(=O)N1C[C@@H]2CC[C@H](C1)N(C(=O)c1c(Cl)cccc1Cl)C2	3.535%
CC(=O)N1CCO[C@@H]2CN(S(=O)(=O)c3ccc(C)cc3)CC[C@@H]2C1	-25.36%
CC(C)Nc1nc2c(s1)C(=O)CN(CC1CC1)C2	-4.506%
Cc1cnn(CC2CCCCN2Cc2nc(N)c3ccccc3n2)c1 (stereo not given)	31.76%
O=C1CCC2(CCN(Cc3cscn3)CC2)CN1CCCO	5.461%
CCCOc1cccc(C(=O)N2CCCC(n3cncn3)C2)c1 (stereo not given)	2.869%
Cc1cc(=O)[nH]c(-n2nc(C)c(CCC(=O)NCc3cccs3)c2C)n1	13.95%
OC(CN(Cc1ccccc1)Cc1ccncc1)c1cccs1 (stereo not given)	4.252%
CCc1cc(N(C)Cc2ccno2)n2nc(C)c(C)c2n1	28.15%
CN(C)C(=O)Cc1ccccc1NCc1cc(C#N)ccc1F	3.977%
CCn1cc(S(=O)(=O)NC(=O)CCc2c[nH]c3ccccc23)cn1	53.27%
COc1cc(N2CCC3(CC2)CN(C)C(=O)CO3)ncn1	-14.83%
COc1ccc(C(=O)NS(=O)(=O)c2cc(Cl)sc2Cl)cc1OC(F)F	76.92%
O=C(O)C(F)(F)F.c1ccc(N2CCCC3(COCCN(c4nccs4)C3)C2)nc1 (stereo not given)	51.66%

Structure (SMILES)	Percent Effect
COc1ccc(C2CNCCN2C(=O)c2cccc3cccnc23)cc1 (stereo not given)	-23.3%
O=C(c1cc[nH]n1)N1CCc2c(nc(N3CCCCC3)[nH]c2=O)C1	11.2%
CNc1snc(C)c1C(=O)N1CCCC(n2cc(C)cn2)C1 (stereo not given)	-17.18%
CN(C)S(=O)(=O)N1CCN(c2ccnc(N3CCCCC3)n2)CC1	38.93%
CCS(=O)(=O)N1CCc2ccc(NC(=O)Nc3ccccc3)cc21	24.03%
COc1ccc(N(c2ccccc2)c2ccc(C(=O)O)s2)cc1	73.26%
Cc1cc(NC(=O)Cc2ccccc2O)cnc1N1CCCCC1	28.35%
Cc1[nH]c2nc(CNc3ccccc3Cl)nn2c(=O)c1C	13.95%
Cc1c(CN2CCCCC2)c(O)n(CCO)c(=O)c1C#N	38.65%
Clc1ccc(OCCNC2(c3ccc(Br)cc3)CCOCC2)cc1	68.56%
CNC(=O)[C@@H]1CN(C(=O)C(C)C)C[C@H]1c1ccnc(N2CCCC2)n1.Cl	37.07%
O=C(C1=CCCC1)N1C[C@@H]2COC[C@]2(COCc2ccncc2)C1	-20.46%
Cc1cnc(C(=O)N2CCN(c3ncc4c(n3)CCOC4)CC2)cn1	56.71%
CSc1ccc(C)c(C(=O)Nc2c(C(N)=O)n[nH]c2C)c1	-17.81%
Cc1c(CN2C[C@@H](O)[C@H](Oc3cccc(F)c3)C2)cnn1C	-27.75%
CCOc1cccc2c1OCC(C(=O)NS(=O)(=O)c1ccc(Cl)cc1)=C2	104.6983%
Cc1nn(C)cc1CN1CCc2nc3sccc3c(=O)n2CC1	50.52%
Cc1nn(C)c2nc(-c3ccccn3)nc(NCCCOC(C)C)c12	64.07%
CN(Cc1nc2ccccc2o1)CC1CCCN1c1cccnn1 (stereo not given)	-25.78%
C[C@@H]1CN(c2nc3c(cc2C(N)=O)CCC3)CC[C@@]1(O)C1CCC1	6.158%
CCN1CCN(C(C)(C)CNc2nc(C)cc(C3CCC3)n2)CC1	8.458%
Cc1cc(N2CCOCC2)ccc1NC(C)c1nc(C(C)C)no1 (stereo not given)	72.08%
Cc1ccc(C#N)c(N2CC(C)(C)[C@@](C)(O)C2)n1	10.2%
CN(C)S(=O)(=O)N1CC(c2ccnc(Nc3ccccn3)n2)C1	25.46%
CSC(C)CCN(Cc1ccccn1)Cc1sccc1C (stereo not given)	52.37%
COCc1cc(N(C)Cc2c(C)nn(C)c2C)n2nccc2n1	-21.67%
COC(=O)c1ccc(N2CCC(C(O)c3ccccc3)CC2)nn1 (stereo not given)	106%

Structure (SMILES)	Percent Effect
Cc1ccccc1CSc1ncc(Br)c(C(=O)O)n1	12.49%
CCOCC(=O)Nc1nccn1Cc1ccc(Br)cc1	58.9%
CC(C)(C)S(=O)(=O)c1ccc(N2CCC(n3cncn3)CC2)cn1	-14.59%
COc1cccc(CN(C)C(=O)CCC(=O)c2ccc(Cl)cc2)c1OC	54.4%
O=C(NCc1ccncc1)N1CC(Cc2ccccc2F)C1	8.731%
O=C(O)c1c(Cl)ncn1-c1cccc2ccccc12	19.97%
Cc1ccccc1C(C(=O)NCCSC(C)C)N(C)C (stereo not given)	29.49%
COCC1CCN(C(=O)c2cn(Cc3cccc(C(F)(F)F)c3)nn2)C1 (stereo not given)	30.37%
O=C(CNc1ccc(OC2CCOC2)cc1)NCc1ccc(F)cc1 (stereo not given)	70.37%
CCNC(=O)[C@@H]1C[C@@H](NC(=O)c2cc(C)on2)CN1Cc1ccccn1	-5.653%
Cc1cnn(C2CN(Cc3nc(-c4ccsc4)no3)C2)c1	18.79%
COC(=O)Cn1c(=O)nc2n1C(=O)N(c1cccc(C)c1)C2	2.841%
COCCNC(=O)c1sc2ccccc2c1C1CCC(CN)CC1.Cl (stereo not given)	-3.556%
N#Cc1c(Cl)nsc1NCc1ccc(N2CCSCC2)cc1	23.04%
CCn1nc(C)c2nc(C)nc(NCCc3ccccc3)c21	18.42%
CN(C)C(=O)CN1CCN(c2cc(N3CCCC3CO)ncn2)CC1 (stereo not given)	1.672%
CNC(=O)CS(=O)(=O)NC1CCC(C)CC1 (stereo not given)	-17.27%
COC(=O)COc1c(F)cc(Br)cc1C(C)=O	-28.15%
CC1(C)CC(=O)c2cnc3nc(N4CCCC4)[nH]c(=O)c3c2C1	23.1%
Cc1cc(N(C)CC2COc3ccccc3O2)nc(C)n1 (stereo not given)	22.34%
Cn1ncc2c1CCCN(C(=O)C1CCCC1)C2	10.97%
NC(c1ccccc1)c1ccc(OC(F)F)cc1 (stereo not given)	11.06%
Cc1n[nH]c(C)c1-c1nccnc1CC1CCN(C(C)C)CC1	-33.1%
Cn1cccc1C(=O)N1CCC2(CC1)COC(COc1ccccn1)C2.O=C(O)C(F)(F)F (stereo not given)	9.973%
COc1ccc(CNc2ncc(-c3cc(C)no3)c(C(C)C)n2)cc1	36.58%
CCOc1ccc(S(=O)(=O)NC(=O)c2c(C)noc2C(C)C)cc1	49.48%
Cc1ccc(CN2CCC3(CC2)NC(=O)CC3c2ccccc2)s1.O=C(O)C(F)(F)F (stereo not given)	1.118%

Structure (SMILES)	Percent Effect
CCc1ccc(-c2cc(C(F)(F)F)nc(N3CCC(N)CC3)n2)cc1	105.7%
O=C(Cn1ccc2ccccc21)N1CCC(Oc2cnccn2)CC1	24.96%
Cc1ccccc1CC1(C(=O)O)CCCN(c2ncnc3[nH]ccc23)C1 (stereo not given)	8.891%
N#Cc1cn[nH]c1NCc1cc(I)cc(I)c1O	104.4%
Cl.O=C(NCCn1nc(C2CCNC2)c2cccnc21)C1CC1 (stereo not given)	-8.257%
Cn1nccc1-c1ncc(-c2cc(C(=O)O)n(CC3CC3)c2)cn1	-21.93%
O=C(O)C(F)(F)F.c1cnc(N2CCC3(COCc4cnc(-c5cccnc5)nc43)C2)nc1 (stereo not given)	-17.47%
Cn1ccnc1CN1CCCN(C(=O)c2ccc3ccccc3c2)CC1	4.708%
O=C(O)C(F)(F)F.O=C(O)C(F)(F)F.c1cncc(-c2ccc3c(c2)CCC32CCN(Cc3nccs3)CC2)c1	61.89%
N#Cc1cccnc1NCc1ccc(S(=O)(=O)NCC2CCCO2)cc1 (stereo not given)	-11.22%
CCOC(=O)CCC(=O)N1CCC(CSCc2ccco2)CC1	59.48%
O=C(CC1=CSC2=NCCCN12)N1CCCCCC1c1ccco1 (stereo not given)	-8.894%
CC(=O)Nc1cc(-c2cccc(F)c2F)n[nH]1	22.81%
CN(C)c1nccc(C2CN(c3cnccn3)CCO2)n1 (stereo not given)	-32.07%
Cc1nnsc1C(=O)N1CCC(c2nc3ccccc3[nH]2)CC1	0.6445%
Cc1nn(C)c(N(C)C)c1CNCC(O)COc1ccccc1.Cl (stereo not given)	25.02%
CCOC1Sc2nnc(C)n2N=C1c1ccc(F)cc1 (stereo not given)	27.03%
Cl.O=C(NCCn1nc(C2CCNC2)c2cccnc21)c1ccccc1 (stereo not given)	-53.35%
Fc1ccccc1NCc1nc2n(n1)CCCCC2	6.356%
Cc1csc2c(C3CCN(CCOc4ccccc4F)CC3)nc(C)n12	-14.57%
CC(C)(C)NC(=O)CNC(=O)Nc1cc(-c2ccccc2)ns1	38.08%
CCn1c(CN(C)Cc2cnc(C)s2)nc2c(F)cccc21	21.09%
COCCN1C(=O)CC[C@]12CC[C@@H](NC(=O)c1cnccn1)CC2	8.611%
COC(=O)[C@H](CCSC)NC(=O)Cn1ccc2c(Cl)cccc21	106.6%
